Source: PubChem BioAssay
Active and inactive are the calls of the source.

Key:
[1] = test system: PRMT1 (protein arginine N-methyltransferase 1); assay: PRMT1 binders on small-molecule microarrays, primary screen, biochemical, small-molecule microarray, 635 nm fluorescence (AID 1088); conditions: small-molecule microarray binding, higher = more signal;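 also: binding of Prmt1 protein to compounds spotted on small-molecule microarray slides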
[2] = yeast growth modulation, basal conditions, primary screen, YJM789 clinical isolate, OD600, 24 h (AID 1089);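 also: growth of clinical yeast isolate S. cerevisiae YJM 789 seeded 1000 cells per well; test concentration not given here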; conditions: S. cerevisiae YJM789 growth, higher = more signal, called active from +8 up or from −8 down
[3] = fission yeast growth modulation, primary screen, strain 972, OD600, 24 h, no modulator (AID 1090);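 also: basal condition with compound alone and no growth modifier present; test concentration not given here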; conditions: S. pombe 972 growth, higher = more signal, called active from +8 up or from −8 down
[4] = S. cerevisiae growth modulation with rapamycin, primary screen, strain BY4716, OD600, 96 h (AID 1091); conditions: higher = more signal, called active from +8 up or from −8 down; also: test concentration not given here
[5] = target: Torsin-1A-interacting protein 2 (Homo sapiens) (UniProt Q8NFQ8); assay: LULL1 binders on small-molecule microarray, primary screen, cell lysate, human LULL1 lysate, 635/667 nm fluorescence (AID 1092); conditions: hLULL1 lysate binding, 635 nm fluorescence, higher = more signal;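 also: probe is lysate of COS7 cells overexpressing human LULL1; score merges per-feature 667 nm fluorescence with signal-to-noise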
[6] = E. coli growth modulation, two-sided OD650, primary screen, E. coli filamentation project, strain DRC41, 24 h (AID 1093); conditions: OD650, 24 h, higher = more signal, called active from +8 up or from −8 down;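 also: MC1000 strain lacking acrAB efflux and sulA so SOS filamentation is blocked; test concentration not given here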
[7] = small-molecule microarray binders of probe aLefty2, primary screen, biochemical, biotinylated probe, 635/667 nm fluorescence (AID 1094); conditions: higher = more signal;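 also: score merges spot fluorescence near 667 nm with spot signal-to-noise ratio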
[8] = test system: Noggin (protein binding on small-molecule microarray); assay: Noggin binders on small-molecule microarray, primary screen, biochemical, 635/667 nm fluorescence (AID 1095); conditions: 635 nm fluorescence, higher = more signal;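 also: score merges 667 nm feature fluorescence with signal to noise over triplicate slides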
[9] = target: Neurogenic locus notch homolog protein 3 (Homo sapiens) (UniProt Q9UM47); assay: NOTCH3 binders on small-molecule microarray, primary screen, biochemical, 635/667 nm fluorescence (AID 1096); conditions: NOTCH3 binding, 635 nm fluorescence, higher = more signal
[10] = small-molecule microarray binders of probe aEGFR, primary screen, biochemical, biotinylated probe, 635/667 nm fluorescence (AID 1097); conditions: higher = more signal;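 also: probe is a biotinylated anti-EGFR antibody binding compounds printed on slides; score combines fluorescence near 667 nm and signal to noise of each spot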

Chain of Neurogenic locus notch homolog protein 3 (Homo sapiens) (Q9UM47 whole entry, looked up): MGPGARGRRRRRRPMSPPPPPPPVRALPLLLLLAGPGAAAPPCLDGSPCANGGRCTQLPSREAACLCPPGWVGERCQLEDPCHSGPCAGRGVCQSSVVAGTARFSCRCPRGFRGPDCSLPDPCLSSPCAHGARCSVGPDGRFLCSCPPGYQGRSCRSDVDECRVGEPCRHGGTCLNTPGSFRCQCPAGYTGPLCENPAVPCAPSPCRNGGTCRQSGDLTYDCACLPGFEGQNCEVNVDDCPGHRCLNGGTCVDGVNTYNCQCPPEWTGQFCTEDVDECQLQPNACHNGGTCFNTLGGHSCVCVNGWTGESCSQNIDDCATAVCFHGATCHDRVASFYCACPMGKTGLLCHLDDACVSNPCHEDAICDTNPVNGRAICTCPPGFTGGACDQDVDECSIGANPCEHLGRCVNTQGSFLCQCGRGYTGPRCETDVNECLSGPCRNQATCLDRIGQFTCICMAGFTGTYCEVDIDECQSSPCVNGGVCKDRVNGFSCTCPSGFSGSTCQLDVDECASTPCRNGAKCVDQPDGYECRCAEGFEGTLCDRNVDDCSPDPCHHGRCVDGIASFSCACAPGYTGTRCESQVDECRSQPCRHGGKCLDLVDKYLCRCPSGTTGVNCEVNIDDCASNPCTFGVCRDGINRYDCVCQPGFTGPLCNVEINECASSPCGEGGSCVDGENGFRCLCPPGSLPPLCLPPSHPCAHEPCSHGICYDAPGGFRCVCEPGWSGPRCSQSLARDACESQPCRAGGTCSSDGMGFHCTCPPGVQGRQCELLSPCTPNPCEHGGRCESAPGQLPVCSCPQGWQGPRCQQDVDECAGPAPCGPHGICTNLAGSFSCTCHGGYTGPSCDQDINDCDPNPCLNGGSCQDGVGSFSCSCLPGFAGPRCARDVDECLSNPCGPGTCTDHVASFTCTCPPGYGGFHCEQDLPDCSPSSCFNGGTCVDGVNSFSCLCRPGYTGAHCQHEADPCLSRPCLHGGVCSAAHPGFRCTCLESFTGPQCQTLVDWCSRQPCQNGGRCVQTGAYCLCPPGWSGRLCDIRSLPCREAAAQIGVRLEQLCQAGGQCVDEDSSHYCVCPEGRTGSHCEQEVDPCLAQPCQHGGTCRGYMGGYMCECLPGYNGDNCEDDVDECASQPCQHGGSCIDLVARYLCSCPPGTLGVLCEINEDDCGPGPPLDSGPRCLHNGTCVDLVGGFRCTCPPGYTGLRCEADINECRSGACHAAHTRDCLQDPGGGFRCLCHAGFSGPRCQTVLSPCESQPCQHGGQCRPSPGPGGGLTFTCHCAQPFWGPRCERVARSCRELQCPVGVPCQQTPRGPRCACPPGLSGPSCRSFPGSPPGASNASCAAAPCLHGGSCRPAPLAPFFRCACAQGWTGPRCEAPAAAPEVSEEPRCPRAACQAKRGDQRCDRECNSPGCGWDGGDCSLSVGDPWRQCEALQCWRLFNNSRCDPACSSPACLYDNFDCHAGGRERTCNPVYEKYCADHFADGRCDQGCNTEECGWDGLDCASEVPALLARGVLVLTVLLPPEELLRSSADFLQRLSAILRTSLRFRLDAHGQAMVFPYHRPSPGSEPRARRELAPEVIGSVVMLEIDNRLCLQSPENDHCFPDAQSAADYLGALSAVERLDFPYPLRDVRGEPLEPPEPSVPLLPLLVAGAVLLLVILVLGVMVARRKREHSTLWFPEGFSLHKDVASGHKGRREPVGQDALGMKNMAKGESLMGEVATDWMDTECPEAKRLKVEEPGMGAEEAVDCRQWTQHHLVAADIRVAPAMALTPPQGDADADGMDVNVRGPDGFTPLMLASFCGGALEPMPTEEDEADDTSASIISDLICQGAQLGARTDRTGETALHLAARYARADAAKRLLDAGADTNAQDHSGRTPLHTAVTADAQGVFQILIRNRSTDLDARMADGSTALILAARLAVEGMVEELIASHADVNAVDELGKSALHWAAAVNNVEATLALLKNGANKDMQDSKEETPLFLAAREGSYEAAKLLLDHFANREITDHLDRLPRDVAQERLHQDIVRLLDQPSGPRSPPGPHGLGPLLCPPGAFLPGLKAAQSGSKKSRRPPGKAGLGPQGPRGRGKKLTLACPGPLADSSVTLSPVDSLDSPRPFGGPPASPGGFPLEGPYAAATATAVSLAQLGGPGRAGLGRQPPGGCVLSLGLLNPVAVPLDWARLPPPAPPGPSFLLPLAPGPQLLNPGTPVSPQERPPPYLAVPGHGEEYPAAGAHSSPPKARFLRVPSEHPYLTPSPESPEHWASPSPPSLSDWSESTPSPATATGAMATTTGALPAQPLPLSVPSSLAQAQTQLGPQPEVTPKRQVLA
Chain of Torsin-1A-interacting protein 2 (Homo sapiens) (Q8NFQ8 whole entry, looked up): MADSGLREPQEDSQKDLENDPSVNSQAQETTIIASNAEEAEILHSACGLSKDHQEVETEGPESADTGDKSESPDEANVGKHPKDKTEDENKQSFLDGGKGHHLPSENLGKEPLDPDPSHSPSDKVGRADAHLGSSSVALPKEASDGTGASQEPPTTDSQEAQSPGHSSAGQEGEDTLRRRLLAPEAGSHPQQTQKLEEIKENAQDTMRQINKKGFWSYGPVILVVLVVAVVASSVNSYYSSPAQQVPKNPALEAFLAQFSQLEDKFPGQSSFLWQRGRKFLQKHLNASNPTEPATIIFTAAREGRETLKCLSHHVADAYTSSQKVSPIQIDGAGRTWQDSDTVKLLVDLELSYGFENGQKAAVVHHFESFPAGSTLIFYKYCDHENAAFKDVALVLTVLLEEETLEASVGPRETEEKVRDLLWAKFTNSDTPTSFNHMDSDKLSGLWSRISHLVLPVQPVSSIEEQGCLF

SMILES	composite z-score [1]	z-score [2]	z-score [3]	z-score [4]	composite z-score [5]	z-score [6]	composite z-score [7]	composite z-score [8]	composite z-score [9]	composite z-score [10]
COc1cc2c(cc1O)C(C1CC1)N(Cc1sc3ccccc3c1Cl)CC2 (stereo not given)	0.641	-26 (active)	-20 (active)	-1.46 (inactive)	3.15	-0.587 (inactive)	-0.0468	-0.181	0.579	-0.149
COc1cc2c(cc1OC)CN(C(=O)[C@@H]1[C@H]3C(=O)O[C@H](c4ccccc4)[C@H](c4ccccc4)N3[C@H](c3ccc(O)cc3)[C@@]13C(=O)Nc1ccccc13)CC2	1.35	0.27 (inactive)	-0.0755 (inactive)	0.637 (inactive)	3.04	3.03 (inactive)	-0.115	0.497	0.347	-0.115
O=C1NC(=O)C2C1C=CC(C(O)c1cccs1)N2Nc1ccc(Cl)cc1Cl (stereo not given)	0.407	1.01 (inactive)	0.186 (inactive)	1.74 (inactive)	2.37	-0.0056 (inactive)	-0.0333	-0.394	-0.23	-0.0476
Cc1ccc(S[C@]2(C(=O)NCCCN(C)C)CC(=O)N(Cc3cc(C(F)(F)F)cc(C(F)(F)F)c3)[C@@H]2c2ccc(CO)cc2I)cc1	-0.371	-1.17 (inactive)	-3.06 (inactive)	1.03 (inactive)	1.77	0.888 (inactive)	0.269	-1.64	-0.937	-0.0246
C=C(CCCC)/C(=C/C[C@H](OC(C)=O)c1ccccc1OCCO)c1cc(C(=O)OC)ccc1OC	-0.0836	0.556 (inactive)	-0.886 (inactive)	-0.24 (inactive)	0.405	1.18 (inactive)	-0.171	-0.035	0.212	-0.126
O=C(c1ccccc1)N1C(=O)[C@]2(COC(c3ccc(OCCCO)cc3)=N2)Cc2ccccc21	1.53	-1.84 (inactive)	0.901 (inactive)	4.51 (inactive)	3.17	-0.178 (inactive)	0.133	0.722	1.15	-0.0989
CC1(C)C2C=C(C(O)C3C=CC4C(=O)NC(=O)C4N3Nc3ccc(Cl)cc3Cl)C[C@@H]1C2 (stereo not given in full)	0.804	-7.63 (inactive)	-6.77 (inactive)	0.722 (inactive)	1.33	-2.98 (inactive)	0.374	0.178	0.996	0.279
